# Source: PubChem BioAssay (NCI)
# Compounds without any hit were thinned out: in the full panel of roughly 79,000, 15% have a hit. A number with no mark means an inactive call. Activity calls are given as the source filed them. Rule as the data show it: active = growth inhibition above about 70%; inactive = the rest.
# Assays:
# [1] = NCI Yeast Anticancer Drug Screen. Data for the wt1 strain (AID 149);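 also: 0% = growth of vehicle-treated wt1 cultures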; conditions: S. cerevisiae wt1 strain (SPY 50644) growth inhibition, hits give high values
# Summary of the method: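 The wt1 strain was treated with compounds, and growth was compared with vehicle-treated cultures to give inhibition.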
# [2] = NCI Yeast Anticancer Drug Screen. Data for the rad50EPP+ strain (AID 151);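 also: 0% = growth of vehicle-treated control cultures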; conditions: S. cerevisiae rad50 mutant strain, hits give high values
# Summary of the method: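 One strain with a rad50 alteration (rad50EPP+) was compound-treated, its growth then compared to that of vehicle controls.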
# [3] = NCI Yeast Anticancer Drug Screen. Data for the mgt1 strain (AID 153); conditions: S. cerevisiae mgt1 mutant growth inhibition, hits give high values
# Summary of the method: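 After exposure of the mgt1 yeast mutant to compound, growth was measured and reported as inhibition compared with vehicle controls.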
# [4] = NCI Yeast Anticancer Drug Screen. Data for the rad50 strain (AID 155);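 also: 0% = growth of vehicle-only cultures of the same strain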; conditions: S. cerevisiae rad50 strain growth inhibition, hits give high values
# Summary of the method: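 Cells are treated with compound, grown, and their growth is then scored against vehicle-only cultures of the same repair-deficient yeast strain.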
# [5] = NCI Yeast Anticancer Drug Screen. Data for the mec2-1 strain (AID 157); conditions: S. cerevisiae mec2-1 strain, hits give high values
# Summary of the method: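 Test agents were screened against the mec2-1 yeast strain, with defined DNA repair or cell cycle alteration. Growth was scored as inhibition against vehicle-only controls.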
# [6] = NCI Yeast Anticancer Drug Screen. Data for the rad14 strain (AID 159);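 also: 0% = growth of vehicle-treated control cultures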; conditions: S. cerevisiae rad14 strain growth inhibition, hits give high values
# Summary of the method: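 Readout: yeast growth inhibition, referenced to vehicle-only cultures. Strain bears a defined alteration in DNA damage repair.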
# [7] = NCI Yeast Anticancer Drug Screen. Data for the sgs1 mgt1 strain (AID 161);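 also: 0% = growth of cultures given vehicle only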; conditions: S. cerevisiae sgs1 mgt1 strain, hits give high values
# Summary of the method: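 Mutant yeast exposed to compound; growth scored against vehicle-only wells.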
# [8] = NCI Yeast Anticancer Drug Screen. Data for the CLN2oe strain (AID 163);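 also: 0% = growth of vehicle-only control cultures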; conditions: S. cerevisiae CLN2oe strain, hits give high values
# Summary of the method: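 Here, growth inhibition in a cell-cycle-altered yeast strain after compound exposure was quantified against vehicle control growth.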
# [9] = NCI Yeast Anticancer Drug Screen. Data for the cln2 rad14 strain (AID 165);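 also: 0% = growth equal to vehicle treated cultures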; conditions: S. cerevisiae cln2 rad14 strain, hits give high values
# Summary of the method: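 Growth of compound-exposed yeast (cln2 rad14 genotype) measured and expressed as inhibition relative to vehicle.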
# [10] = NCI Yeast Anticancer Drug Screen. Data for the bub3 strain (AID 167); conditions: S. cerevisiae bub3 mutant strain, hits give high values
# Summary of the method: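 Part of a panel of yeast mutants defective in DNA damage repair or cell cycle regulation. Each strain is grown with compound, and inhibition is calculated relative to solvent-treated cultures.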
# [11] = NCI Yeast Anticancer Drug Screen. Data for the wt2 strain (AID 169);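 also: 0% = growth of vehicle-treated yeast cultures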; conditions: S. cerevisiae wt2 strain growth inhibition, hits give high values
# Summary of the method: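 Genetically defined yeast strains from a DNA-repair/cell-cycle panel were used. Compound-exposed yeast growth was measured, and the inhibition was calculated relative to vehicle treatment.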
# [12] = NCI Yeast Anticancer Drug Screen. Data for the mlh1 strain (AID 171);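 also: 0% = growth of vehicle-treated control cultures of the same strain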; conditions: S. cerevisiae mlh1 strain growth inhibition, hits give high values
# Summary of the method: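 Here the genetically defined yeast mutant is grown with each compound, and the extent to which its growth falls below that of vehicle-exposed cells is reported.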
# [13] = NCI Yeast Anticancer Drug Screen. Data for the sgs1 strain (AID 173);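 also: 0% = growth of vehicle-only control cultures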; conditions: S. cerevisiae sgs1 mutant, hits give high values
# Summary of the method: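 Relative growth inhibition, referenced to vehicle, was determined in a yeast strain with a defined alteration affecting DNA damage repair or cell cycle control after compound exposure.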
# [14] = NCI Yeast Anticancer Drug Screen. Data for the mlh1 rad18 strain (AID 175); conditions: S. cerevisiae mlh1 rad18 strain growth inhibition, hits give high values
# Summary of the method: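 In this whole-cell yeast screen, a strain with altered DNA damage repair is challenged with compound, and its growth is measured against matched vehicle-treated controls.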
# [15] = NCI Yeast Anticancer Drug Screen. Data for the rad18 strain (AID 177); conditions: S. cerevisiae rad18 mutant growth inhibition, hits give high values
# Summary of the method: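 Screen uses a yeast strain with a defined lesion in DNA damage repair; compound effect is read as loss of growth compared to untreated vehicle cultures.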
# [16] = at 5.0 µM (retest, dose inferred, filed as 0.5)
# [17] = at 50.0 µM (retest, dose inferred, filed as 5.0)
compound,measurement,setting,value
C[Si](C)(C)Cc1ccccc1C(=O)O,growth inhibition,[1]; at 1.2 µM,1%
same,growth inhibition,[1]; at 3.7 µM,1%
same,growth inhibition,[1]; at 11.0 µM,4%
same,growth inhibition,[1]; at 33.0 µM,38%
same,growth inhibition,[1]; at 100.0 µM,99% (active)
same,growth inhibition,[2]; at 1.2 µM,-2%
same,growth inhibition,[2]; at 3.7 µM,1%
same,growth inhibition,[2]; at 11.0 µM,0%
same,growth inhibition,[2]; at 33.0 µM,4%
same,growth inhibition,[2]; at 100.0 µM,3%
same,growth inhibition,[3]; at 1.2 µM,1%
same,growth inhibition,[3]; at 3.7 µM,6%
same,growth inhibition,[3]; at 11.0 µM,-2%
same,growth inhibition,[3]; at 33.0 µM,15%
same,growth inhibition,[3]; at 100.0 µM,99% (active)
same,growth inhibition,[4]; at 1.2 µM,4%
same,growth inhibition,[4]; at 3.7 µM,9%
same,growth inhibition,[4]; [16],2%
same,growth inhibition,[4]; at 11.0 µM,4%
same,growth inhibition,[4]; at 33.0 µM,56%
same,growth inhibition,[4]; [17],80% (active)
same,growth inhibition,[4]; at 50.0 µM,97.7% (active)
same,growth inhibition,[4]; at 100.0 µM,98% (active)
same,growth inhibition,[5]; at 1.2 µM,4%
same,growth inhibition,[5]; at 3.7 µM,4%
same,growth inhibition,[5]; [16],8%
same,growth inhibition,[5]; at 11.0 µM,8%
same,growth inhibition,[5]; at 33.0 µM,29%
same,growth inhibition,[5]; [17],86% (active)
same,growth inhibition,[5]; at 50.0 µM,97% (active)
same,growth inhibition,[5]; at 100.0 µM,98% (active)
same,growth inhibition,[6]; at 1.2 µM,1%
same,growth inhibition,[6]; at 3.7 µM,-4%
same,growth inhibition,[6]; at 11.0 µM,0%
same,growth inhibition,[6]; at 33.0 µM,32%
same,growth inhibition,[6]; at 100.0 µM,99% (active)
same,growth inhibition,[7]; [16],9%
same,growth inhibition,[7]; [17],38%
same,growth inhibition,[7]; at 50.0 µM,97.4% (active)
same,growth inhibition,[8]; at 1.2 µM,9%
same,growth inhibition,[8]; at 3.7 µM,12%
same,growth inhibition,[8]; at 11.0 µM,11%
same,growth inhibition,[8]; at 33.0 µM,20%
same,growth inhibition,[8]; at 100.0 µM,99% (active)
same,growth inhibition,[9]; [16],33%
same,growth inhibition,[9]; [17],86% (active)
same,growth inhibition,[9]; at 50.0 µM,98% (active)
same,growth inhibition,[10]; at 1.2 µM,6%
same,growth inhibition,[10]; at 3.7 µM,8%
same,growth inhibition,[10]; [16],5%
same,growth inhibition,[10]; at 11.0 µM,2%
same,growth inhibition,[10]; at 33.0 µM,6%
same,growth inhibition,[10]; [17],17%
same,growth inhibition,[10]; at 50.0 µM,97% (active)
same,growth inhibition,[10]; at 100.0 µM,97% (active)
same,growth inhibition,[11]; at 1.2 µM,-1%
same,growth inhibition,[11]; at 3.7 µM,-3%
same,growth inhibition,[11]; at 11.0 µM,-1%
same,growth inhibition,[11]; at 33.0 µM,52%
same,growth inhibition,[11]; at 100.0 µM,99% (active)
same,growth inhibition,[12]; at 1.2 µM,3%
same,growth inhibition,[12]; at 3.7 µM,12%
same,growth inhibition,[12]; at 11.0 µM,3%
same,growth inhibition,[12]; at 33.0 µM,42%
same,growth inhibition,[12]; at 100.0 µM,99% (active)
same,growth inhibition,[13]; at 1.2 µM,-1%
same,growth inhibition,[13]; at 3.7 µM,1%
same,growth inhibition,[13]; at 11.0 µM,5%
same,growth inhibition,[13]; at 33.0 µM,65%
same,growth inhibition,[13]; at 100.0 µM,99% (active)
same,growth inhibition,[14]; [16],-2%
same,growth inhibition,[14]; [17],83% (active)
same,growth inhibition,[14]; at 50.0 µM,98.2% (active)
O=C(Cc1ccccc1F)NC1=C(Cl)C(=O)c2ccccc2C1=O,growth inhibition,[1]; at 1.2 µM,1%
same,growth inhibition,[1]; at 3.7 µM,0%
same,growth inhibition,[1]; at 11.0 µM,0%
same,growth inhibition,[1]; at 33.0 µM,9%
same,growth inhibition,[1]; at 100.0 µM,17%
same,growth inhibition,[2]; at 1.2 µM,40%
same,growth inhibition,[2]; at 3.7 µM,43%
same,growth inhibition,[2]; at 11.0 µM,51%
same,growth inhibition,[2]; at 33.0 µM,48%
same,growth inhibition,[2]; at 100.0 µM,59%
same,growth inhibition,[3]; at 1.2 µM,-2%
same,growth inhibition,[3]; at 3.7 µM,11%
same,growth inhibition,[3]; at 11.0 µM,8%
same,growth inhibition,[3]; at 33.0 µM,3%
same,growth inhibition,[3]; at 100.0 µM,14%
same,growth inhibition,[4]; at 1.2 µM,20%
same,growth inhibition,[4]; at 3.7 µM,26%
same,growth inhibition,[4]; [16],14%
same,growth inhibition,[4]; at 11.0 µM,13%
same,growth inhibition,[4]; at 33.0 µM,22%
same,growth inhibition,[4]; [17],4%
same,growth inhibition,[4]; at 50.0 µM,30.8%
same,growth inhibition,[4]; at 100.0 µM,37%
same,growth inhibition,[5]; at 1.2 µM,41%
same,growth inhibition,[5]; at 3.7 µM,45%
same,growth inhibition,[5]; [16],-16%
same,growth inhibition,[5]; at 11.0 µM,46%
same,growth inhibition,[5]; at 33.0 µM,55%
same,growth inhibition,[5]; [17],50%
same,growth inhibition,[5]; at 50.0 µM,-14.2%
same,growth inhibition,[5]; at 100.0 µM,69%
same,growth inhibition,[6]; at 1.2 µM,-26%
same,growth inhibition,[6]; at 3.7 µM,-12%
same,growth inhibition,[6]; at 11.0 µM,-8%
same,growth inhibition,[6]; at 33.0 µM,19%
same,growth inhibition,[6]; at 100.0 µM,38%
same,growth inhibition,[7]; [16],1%
same,growth inhibition,[7]; [17],54%
same,growth inhibition,[7]; at 50.0 µM,11.4%
same,growth inhibition,[8]; at 1.2 µM,1%
same,growth inhibition,[8]; at 3.7 µM,18%
same,growth inhibition,[8]; at 11.0 µM,19%
same,growth inhibition,[8]; at 33.0 µM,-1%
same,growth inhibition,[8]; at 100.0 µM,27%
same,growth inhibition,[9]; [16],33%
same,growth inhibition,[9]; [17],45%
same,growth inhibition,[9]; at 50.0 µM,24.3%
same,growth inhibition,[10]; at 1.2 µM,14%
same,growth inhibition,[10]; at 3.7 µM,17%
same,growth inhibition,[10]; [16],-6%
same,growth inhibition,[10]; at 11.0 µM,27%
same,growth inhibition,[10]; at 33.0 µM,47%
same,growth inhibition,[10]; [17],70% (active)
same,growth inhibition,[10]; at 50.0 µM,54%
same,growth inhibition,[10]; at 100.0 µM,73% (active)
same,growth inhibition,[11]; at 1.2 µM,-9%
same,growth inhibition,[11]; at 3.7 µM,3%
same,growth inhibition,[11]; at 11.0 µM,-8%
same,growth inhibition,[11]; at 33.0 µM,-1%
same,growth inhibition,[11]; at 100.0 µM,-4%
same,growth inhibition,[12]; at 1.2 µM,-2%
same,growth inhibition,[12]; at 3.7 µM,11%
same,growth inhibition,[12]; at 11.0 µM,8%
same,growth inhibition,[12]; at 33.0 µM,3%
same,growth inhibition,[12]; at 100.0 µM,14%
same,growth inhibition,[13]; at 1.2 µM,39%
same,growth inhibition,[13]; at 3.7 µM,35%
same,growth inhibition,[13]; at 11.0 µM,41%
same,growth inhibition,[13]; at 33.0 µM,59%
same,growth inhibition,[13]; at 100.0 µM,58%
same,growth inhibition,[14]; [16],20%
same,growth inhibition,[14]; [17],28%
same,growth inhibition,[14]; at 50.0 µM,-1.75%
same,growth inhibition,[15]; at 1.2 µM,29%
same,growth inhibition,[15]; at 3.7 µM,6%
same,growth inhibition,[15]; at 11.0 µM,25%
same,growth inhibition,[15]; at 33.0 µM,34%
same,growth inhibition,[15]; at 100.0 µM,40%
